This is an account of results in PubChem BioAssay (NCI).

Among the test systems are HT29 colon; SNB-75 CNS; SNB-19 CNS; U251 CNS; PC-3 prostate; SK-MEL-5 melanoma; UACC-62 melanoma; LOX IMVI melanoma; SK-MEL-28 melanoma; SK-MEL-2 melanoma; SN12C renal; UO-31 renal; TK-10 renal; ACHN renal; CAKI-1 renal; A498 renal; CCRF-CEM leukemia; MOLT-4 leukemia; SR leukemia.
Common to all, as to assay: NCI-60 one-dose screen, 48 h (100 = growth as untreated, 0 = no growth, -100 = all killed)
Holding throughout (conditions): 10 µM

This is part of a sample that, as a whole, favours compounds with a hit. Of some 83,000 tested, about 20% had one in any assay.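 Treatment: one concentration, 48 hours, 96-well format. Scoring: percent growth, with anything below 10 considered active.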 Unmarked numbers belong to inactive results. Active and inactive are the calls of the source.

On to `Nc1ccccc1NC(=O)CCCCC(=O)Nc1ccc2c(c1)/C(=C/c1ccc[nH]1)C(=O)N2`, for which the growth with HT29 colon was 67.2%; in the test with SNB-75 CNS it was 16.9%; in the test with SNB-19 CNS it was 76.4%; with U251 CNS, 48.5%; with PC-3 prostate it was 81.6%; in the test with SK-MEL-5 melanoma, 87.7%. Besides, the growth in the test on UACC-62 melanoma was 58%; in the test on LOX IMVI melanoma, 85.2%; in the test with SK-MEL-28 melanoma it was 86.1%; in the test on SK-MEL-2 melanoma, 46.2%; in the test with SN12C renal, 66.9%; in the test with UO-31 renal it was 72.2%. Besides, the growth was 68.2% in the test on TK-10 renal; 92.7% with ACHN renal; 81.6% in the test on CAKI-1 renal; -5.06% (active) with A498 renal; 50.7% with CCRF-CEM leukemia; 47.7% with MOLT-4 leukemia. For the same compound, the growth in the test with SR leukemia was 62.7%.

As to `C#Cc1ccc(-n2c(/C=C/c3ccc(C(F)(F)F)cc3)nc3ncccc3c2=O)cc1`, the growth in the test on HT29 colon was 0.334% (active); with SNB-75 CNS, 25.7%; with SNB-19 CNS, 68%; with U251 CNS, 39.2%; in the test on PC-3 prostate it was 29.4%; in the test with SK-MEL-5 melanoma, -73.6% (active). Moreover, the growth in the test with UACC-62 melanoma was 17%; in the test on LOX IMVI melanoma it was -18% (active); in the test with SK-MEL-28 melanoma, 33.3%; in the test on SK-MEL-2 melanoma, -37.1% (active); with SN12C renal, 26.6%; in the test on UO-31 renal it was 11.6%. For the same compound, the growth with TK-10 renal is 11.4%; in the test with ACHN renal it was 19%; in the test on CAKI-1 renal it was 14.9%; in the test with A498 renal, 43.7%; in the test with CCRF-CEM leukemia, 3.18% (active); in the test on MOLT-4 leukemia it was 10.2%. The growth in the test on SR leukemia was 0.507% (active).

As to `N#CCCN1C/C(=C/c2ccccc2)C(=O)/C(=C/c2ccccc2)C1`, the growth in the test with HT29 colon is -48.5% (active); in the test with SNB-75 CNS, 62.1%; in the test with SNB-19 CNS it was 68%; in the test with U251 CNS it was -0.696% (active); with PC-3 prostate it was 41.1%; in the test with SK-MEL-5 melanoma, 29%. Also, the growth was 0.851% (active) with UACC-62 melanoma; -65.5% (active) in the test with LOX IMVI melanoma; 54.2% with SK-MEL-28 melanoma; 62.3% in the test with SK-MEL-2 melanoma; 25.3% in the test on SN12C renal; 51.6% with UO-31 renal. For the same compound, the growth in the test with TK-10 renal is 95.6%; with ACHN renal, 8.94% (active); in the test on CAKI-1 renal it was 19.1%; in the test with A498 renal, 106%; in the test on CCRF-CEM leukemia it was -1.14% (active); in the test with MOLT-4 leukemia it was 4.56% (active). The growth in the test with SR leukemia was -2.02% (active).

For the compound `CC/C(C)=C(\C)C(=O)O`, the growth in the test on HT29 colon is 106%; in the test with SNB-75 CNS, 94.5%; with SNB-19 CNS it was 112%; with U251 CNS, 105%; with PC-3 prostate, 104%; in the test on SK-MEL-5 melanoma it was 103%. Further, the growth in the test on UACC-62 melanoma is 112%; with LOX IMVI melanoma it was 92.7%; in the test on SK-MEL-28 melanoma, 111%; in the test with SK-MEL-2 melanoma it was 102%; with SN12C renal it was 111%; in the test with UO-31 renal, 78.4%. The growth in the test with TK-10 renal is 105%; with ACHN renal, 116%; with CAKI-1 renal, 95.5%; with A498 renal, 110%; in the test on MOLT-4 leukemia, 101%; in the test with SR leukemia it was 107%.

On to `COc1cc(C2CC(c3ccc(Nc4ccnc5cc(Cl)ccc45)cc3)=NN2c2ccc(Cl)cc2)cc(OC)c1OC` (centres undefined), for which the growth is 32.6% in the test with HT29 colon; 57.2% in the test on SNB-75 CNS; 67.9% in the test with SNB-19 CNS; 51.9% with U251 CNS; 36.4% in the test on PC-3 prostate; 46.8% with SK-MEL-5 melanoma. Also, the growth in the test on UACC-62 melanoma was 22.2%; in the test on LOX IMVI melanoma, 56.3%; in the test with SK-MEL-28 melanoma, 67.4%; in the test on SK-MEL-2 melanoma it was 55.2%; with SN12C renal, 59.5%; with UO-31 renal, 18.4%. Further, the growth in the test with TK-10 renal was 64.1%; with ACHN renal it was 38%; in the test on CAKI-1 renal it was 18.6%; in the test on A498 renal, 52.3%; in the test with CCRF-CEM leukemia it was 28%; with MOLT-4 leukemia it was 31.5%. Further, the growth in the test on SR leukemia is 12.2%.

On to `N=C(N)c1ccc(-c2ccc(-c3cccs3)s2)s1`, for which the growth in the test with HT29 colon was -79.5% (active); in the test with SNB-75 CNS, -31.7% (active); in the test with SNB-19 CNS it was -13.4% (active); in the test on U251 CNS, -85.9% (active); with PC-3 prostate, 5.1% (active); in the test with SK-MEL-5 melanoma, -9.08% (active). Further, the growth is -90.7% (active) with UACC-62 melanoma; -75.7% (active) in the test on LOX IMVI melanoma; -94.7% (active) in the test on SK-MEL-28 melanoma; -0.961% (active) with SK-MEL-2 melanoma; -74.9% (active) in the test with SN12C renal; -77.1% (active) in the test on UO-31 renal. Besides, the growth is -51.1% (active) in the test on TK-10 renal; 66.4% in the test with ACHN renal; -49% (active) in the test with CAKI-1 renal; -32.6% (active) with A498 renal; -52.3% (active) in the test on CCRF-CEM leukemia; -55.7% (active) with MOLT-4 leukemia. For the same compound, the growth in the test with SR leukemia is -50.9% (active).

In the case of `O=C(O)c1ccc(P(=O)(O)O)c([N+](=O)[O-])c1`, the growth is 101% in the test on HT29 colon; 87.1% with SNB-75 CNS; 107% in the test on SNB-19 CNS; 95.1% in the test on U251 CNS; 97.7% in the test on PC-3 prostate; 95.3% in the test with SK-MEL-5 melanoma. The growth is 108% in the test on UACC-62 melanoma; 102% in the test on LOX IMVI melanoma; 110% with SK-MEL-28 melanoma; 117% in the test with SK-MEL-2 melanoma; 101% in the test on SN12C renal; 86% with UO-31 renal. The growth in the test with TK-10 renal is 108%; in the test with ACHN renal, 103%; in the test on CAKI-1 renal, 94.7%; in the test on A498 renal, 93.9%; in the test on MOLT-4 leukemia it was 111%; in the test with SR leukemia, 87.7%.

`CC(=O)O[C@]1(C)CC[C@H]2[C@H](CNCCc3ccc(Cl)cc3)C(=O)O[C@@H]2C2=C(C)C(=O)C[C@H]21`: the growth was 90% with HT29 colon; 64.1% in the test on SNB-75 CNS; 79.4% with SNB-19 CNS; 91.3% in the test on U251 CNS; 86.9% with PC-3 prostate; 92.2% in the test on SK-MEL-5 melanoma. Moreover, the growth is 97.9% in the test on UACC-62 melanoma; 90.6% in the test on LOX IMVI melanoma; 101% in the test on SK-MEL-28 melanoma; 114% in the test with SK-MEL-2 melanoma; 94.2% with SN12C renal; 78.1% in the test on UO-31 renal. Besides, the growth was 97.7% with TK-10 renal; 96.2% in the test with ACHN renal; 98.5% in the test on CAKI-1 renal; 86.9% in the test on A498 renal; 83.6% in the test with CCRF-CEM leukemia; 71% in the test with MOLT-4 leukemia. The growth in the test on SR leukemia is 81.4%.

Consider `COc1cc(-c2cc(/C=C/C(=O)c3ccc(N)cc3)[nH]n2)cc(OC)c1OC`, for which the growth was 2.34% (active) with HT29 colon; 8.6% (active) in the test on SNB-75 CNS; 36.6% in the test with SNB-19 CNS; -58.4% (active) in the test on U251 CNS; 11.1% in the test on PC-3 prostate; 11.8% in the test with SK-MEL-5 melanoma. Besides, the growth in the test on UACC-62 melanoma is 20.6%; in the test with LOX IMVI melanoma, -52.3% (active); with SK-MEL-28 melanoma, 6.59% (active); with SK-MEL-2 melanoma, 28.6%; in the test with SN12C renal, 13.2%; in the test on UO-31 renal it was 6% (active). Also, the growth in the test with TK-10 renal is -2.46% (active); in the test on ACHN renal, -52.8% (active); in the test on CAKI-1 renal, 9.46% (active); with A498 renal, -8.28% (active); in the test on CCRF-CEM leukemia, 5.88% (active); in the test on MOLT-4 leukemia, 3.34% (active). The growth in the test on SR leukemia was 9.82% (active).
